Bioassay records deposited in PubChem by National Center for Advancing Translational Sciences (NCATS).
ELG1 genotoxic – qHTS screen for small molecules that induce genotoxicity in human embryonic kidney (HEK293T) cells expressing luciferase-tagged ELG1 | AID 504466, 2011 | HEK293T ELG1-luciferase reporter, luminescence, 16 h | 330,000 tested, 1.3% active | Potency, µM (doses to about 46 µM), for inactives: at the highest dose activity change, positive = activation, usual class: activators; further: % of control where 0% means no effect; nearly all actives have a fitted effect of over 60% in size
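ELG1-luciferase HEK293T cells, 2,000/well; compound pinned in; 16 hr, 37 °C, 5% CO2; ONE-Glo, 30 min RT; luminescence on CCD imager.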
Rab9 promoter act – qHTS Assay for Rab9 Promoter Activators. Huh7 Rab9 promoter-luciferase reporter, luminescence, 24 h. Potency, µM (doses to about 9.22 µM), inactives show top-dose activation, negative = inhibition, most hits filed as activators. 320,000 tested, 2.8% active. AID 485297, 2010; further: % of control where 0% means no effect; nearly all actives have a fitted effect of over 60% in size
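Promoter activation is measured as luciferase luminescence in Huh7 cells stably transfected with a Rab9 promoter–luciferase construct, following 24 h compound exposure at 37 °C and 10 min reagent incubation at ambient temperature.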
FLuc counter – qHTS profiling assay for firefly luciferase inhibitor/activator using purifed enzyme and Km concentrations of substrates (counterscreen for miR-21 project). AID 588342, 2011. 360,000 tested, 6.9% active. Luciferin 4-monooxygenase (Photinus pyralis), P08659. Potency, µM (titrated, usually from 57.5 µM), for the others: at the highest dose activity change, negative = inhibition, actives largely listed as inhibitors. purified FLuc, Km substrates, luminescence inhibition;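 further: plate controls were vehicle for no effect and reference inhibitor for full effect; nearly all actives have a fitted effect of over 55% in size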
Target sequence (P08659 whole entry, looked up): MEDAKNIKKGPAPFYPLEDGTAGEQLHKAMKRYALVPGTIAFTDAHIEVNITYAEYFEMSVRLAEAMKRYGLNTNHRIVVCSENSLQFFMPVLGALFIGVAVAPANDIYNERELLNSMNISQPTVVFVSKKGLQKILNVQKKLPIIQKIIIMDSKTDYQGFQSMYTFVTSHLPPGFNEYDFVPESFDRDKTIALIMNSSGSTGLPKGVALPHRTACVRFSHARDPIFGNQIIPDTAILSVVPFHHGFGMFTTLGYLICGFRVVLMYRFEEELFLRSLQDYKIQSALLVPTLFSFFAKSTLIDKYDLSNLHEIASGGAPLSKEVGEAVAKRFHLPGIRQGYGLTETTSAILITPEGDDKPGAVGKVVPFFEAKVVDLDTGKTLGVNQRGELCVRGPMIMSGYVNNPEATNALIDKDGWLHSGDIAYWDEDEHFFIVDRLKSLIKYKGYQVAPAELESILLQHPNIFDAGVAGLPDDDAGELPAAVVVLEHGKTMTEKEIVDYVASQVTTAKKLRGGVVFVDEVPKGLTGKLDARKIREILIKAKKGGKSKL
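Biochemical qHTS of compounds, final roughly 60 µM downward over six points, against 10 nM purified firefly luciferase using Km concentrations of substrates (10 uM D-luciferin, 10 uM ATP) in Tris acetate pH 7.5 buffer; luminescence output.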
KinaseGlo FLuc – Counterscreen for Luciferase (Kinase-Glo TM) Inhibition. Luciferin 4-monooxygenase (Photuris pensylvanica), Q27757. Potency, µM (top dose mostly 38.3 µM), without a hit: at the highest dose activity change, negative = inhibition, most hits filed as inhibitors. Kinase-Glo luciferase, ATP luminescence, 8 min. 200,000 tested, 0.28% active. AID 1379, 2008; further: on the % scale 0 is the no-effect control and ±100 the full control effect; nearly all actives have a fitted effect of over 60% in size
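Inhibition of Kinase-Glo luciferase light generation was assessed at 10 uM ATP in pH 7.2 imidazole buffer, with luminescence measured after eight minutes at ambient temperature.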
NPC1 promoter act – qHTS Assay for NPC1 Promoter Activators | Huh7 NPC1 promoter luciferase reporter, 24 h | Potency, µM (top dose mostly 9.22 µM), for the others: top-dose activation, actives largely listed as activators | AID 485313, 2010 | 320,000 tested, 2.4% active; further: % of control where 0% means no effect; nearly all actives have a fitted effect of over 60% in size
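Luminescence read-out of NPC1 promoter-driven luciferase in stably transfected Huh7 cells; compounds delivered in DMSO and left 24 h at 37C, 5% CO2, qHTS titration format.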
SMN2 splice enh – qHTS Assay for Enhancers of SMN2 Splice Variant Expression | HEK293 SMN2-luciferase splicing reporter, luminescence, 30-36 h | 210,000 tested, 2.8% active | Potency, µM (highest dose often 46.1 µM), for inactives: top-dose activity change, positive = activation, actives largely listed as activators; further: % of control where 0% means no effect; nearly all actives have a fitted effect of over 55% in size
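HEK293 cells carry an SMN2 […]–luciferase reporter in which exon 7 inclusion puts luciferase in frame. Cells were plated 10-12 h before compound addition, then incubated 30-36 h at 37C. ONE-Glo luminescence was read; sodium butyrate at 4.5 mM final served as control.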
* hit, by the source's call. The list is not random: actives were taken first. Their share in the collection is about 7.5%. The call rests on the fitted dose curve; in most records, active means well fitted curve in the direction sought with a large enough effect; inconclusive means small, poorly fitted or top-dose-only effect, or another doubt; inactive means no such curve, though single readings can be large; an effect the other way counts as inactive or inconclusive. Potency means the concentration at half of the fitted maximal effect.

Screening CC(C)(O)C(=O)N=Nc1c(O)[nH]c2ccccc12 returned ELG1 genotoxic inconclusive, Rab9 promoter act inconclusive, FLuc counter inconclusive, KinaseGlo FLuc -11%, NPC1 promoter act inconclusive and SMN2 splice enh inconclusive.
`CCN1CCN(S(=O)(=O)c2ccc(Cl)c(C(=O)NC3CC3)c2)CC1` gave ELG1 genotoxic 2%, Rab9 promoter act -5%, FLuc counter 4% and NPC1 promoter act 0%.
CCN(CC)S(=O)(=O)c1cccc(C(=O)N/N=C/c2cccc(O)c2O)c1 was read as ELG1 genotoxic inconclusive, Rab9 promoter act -2%, FLuc counter 8.5µM*, KinaseGlo FLuc 1%, NPC1 promoter act -7% and SMN2 splice enh -67%.
`COc1ccc2nc(NC(=O)Cc3cccs3)sc2c1` gave ELG1 genotoxic 6.5µM*, Rab9 promoter act 2.8µM*, FLuc counter 12µM*, KinaseGlo FLuc -4%, NPC1 promoter act 2.8µM* and SMN2 splice enh 10%.
For Nc1ccc(C(=O)Nc2nccs2)cc1 the results were ELG1 genotoxic inconclusive, Rab9 promoter act 4µM*, FLuc counter inconclusive, KinaseGlo FLuc -13%, NPC1 promoter act inconclusive and SMN2 splice enh 13µM*.
CCN(CC)S(=O)(=O)c1cc(C(=O)N=c2sccn2C)ccc1OC was read as ELG1 genotoxic 1%, Rab9 promoter act 3%, FLuc counter 3% and NPC1 promoter act 0%.
Screening COc1ccc(CC2=CC(=O)c3ccccc3C2=O)cc1 returned ELG1 genotoxic 12%, Rab9 promoter act 17%, FLuc counter 2.4µM* and NPC1 promoter act -5%.
Screening C=CCn1c(O)c(N=O)c2ccccc21 returned ELG1 genotoxic 2%, Rab9 promoter act 0%, FLuc counter -3% and NPC1 promoter act 0%.
Screening Brc1ccc(-c2csc(N3CCC(c4ccccc4)C3)n2)cc1 (stereo unspecified) returned ELG1 genotoxic 8%, Rab9 promoter act inconclusive, FLuc counter 6µM*, KinaseGlo FLuc 3%, NPC1 promoter act inconclusive and SMN2 splice enh -33%.
`O=C(Nc1ccc2c(c1)OCCO2)C(=S)NCc1ccccc1` gave ELG1 genotoxic 10%, Rab9 promoter act 25%, FLuc counter 6µM*, KinaseGlo FLuc -2%, NPC1 promoter act 17% and SMN2 splice enh inconclusive.
Screening CCc1ccccc1N(C)C(=O)c1nn(-c2ccc(OC)cc2)c(=O)c2c1c1ccccc1n2C returned FLuc counter 0% and SMN2 splice enh 10%.
Cc1ccc2c(c1)C(c1ccccc1)N(C(=O)c1ccc(Br)cc1)CC(=O)N2 (stereo unspecified) was read as ELG1 genotoxic -8%, Rab9 promoter act -5%, FLuc counter 1% and NPC1 promoter act -1%.
Screening CC(C)C(=O)NNc1nc2ccccc2s1 returned ELG1 genotoxic 18µM*, Rab9 promoter act inconclusive, FLuc counter inconclusive, KinaseGlo FLuc -2%, NPC1 promoter act inconclusive and SMN2 splice enh inconclusive.
`COc1c(-c2coc3cc4c(cc3c2=O)CC(O)C(C)(C)O4)ccc2c1C=CC(C)(C)O2` (stereo unspecified) gave KinaseGlo FLuc -2% and SMN2 splice enh -116%.
Cc1ccc(CNC(=O)Nc2cccc(C)c2)cc1 was read as ELG1 genotoxic inconclusive, Rab9 promoter act 2.8µM*, FLuc counter 9.5µM*, KinaseGlo FLuc -1%, NPC1 promoter act inconclusive and SMN2 splice enh inconclusive.
For COc1ccccc1/C=C1\Cc2ccccc2C1=O the results were ELG1 genotoxic inconclusive, Rab9 promoter act 1%, FLuc counter 11µM* and NPC1 promoter act 8%.
For COc1ccc(-c2cnnc(N/N=C/c3ccc(OC)c(OC)c3)n2)cc1 the results were ELG1 genotoxic -2%, Rab9 promoter act 0%, FLuc counter 2.7µM*, KinaseGlo FLuc -19% and NPC1 promoter act 6%.
